SMILES strings stand for the structures. Compounds without any hit were thinned out: in the full panel of roughly 79,000, 15% have a hit. A number with no mark means an inactive call. Activity calls are given as the source filed them. Rule as the data show it: active = growth inhibition above about 70%; inactive = the rest.

The experiment is described as follows: NCI Yeast Anticancer Drug Screen. Data for the bub3 strain (AID 167). Particulars: S. cerevisiae bub3 mutant strain, at 50.0 µM, hits give high values. The method, then:
Growth inhibition of yeast strains with defined genetic alterations is measured as a screen for potential anti-cancer activity. Selected strains with alterations in DNA damage repair or cell cycle control were exposed to compounds and growth inhibition was measured relative to vehicle treated controls. The strain used in this assay is bub3
Consider `COc1cc(CCN=Cc2ccccc2O)c([N+](=O)[O-])cc1OC`, for which the growth inhibition is -7.05%.
The same measure for `CCOC(=O)Nc1nn[nH]n1`: -4.95%; for `c1c(-c2cc(C3CC3)[nH]n2)n[nH]c1C1CC1`: 1.8%; for `FC(F)(F)c1ccc2c(c1)N(CCCN1CCN(C3CC3)CC1)c1ccccc1S2`: 99% (active).
For `CCC(C)(C)C1CCC(O)CC1` (stereo not given), the growth inhibition was -5.15%.
The same measure for `Cc1ccc(S(=O)(=O)O)c(C)c1`: -0.9%.
The same measure for `CC1CC(O)C2C3(C)CCCC2(COC3=O)C12CCC1(CCOC1=O)O2` (stereo not given): 8.35%.
Take `CCN1C(=O)/C(=C/C=C/N(C)c2ccccc2)SC1=S`: the growth inhibition was 20.9%.
In the case of `COc1cc(CN)ccc1O`, the growth inhibition was 11.8%.
Take `CC(C)=C(NC(=O)c1ccccc1)C(=O)O`: the growth inhibition is -2.7%.
On to `CN(C)c1ccc2oc(=O)c3ccccc3c2c1`, for which the growth inhibition is 0.5%.
As to `O=C(Cc1ccccc1)Cc1ccccc1`, the growth inhibition is -8.65%.
In the case of `Brc1cnc2ccccc2c1`, the growth inhibition was -2.55%.
For the compound `O=C(CN1CCNCC1)N1CCOCC1`, the growth inhibition was -16.7%.
The same measure for `Nc1nc(OCc2ccccc2)c2[nH]cnc2n1`: -30.9%.
The figure for `C#CC(C)(O)c1ccc(Cl)cc1` (stereo not given) is -26.4%; for `CN1C(=O)CN2CCc3ccccc3C2c2cc(Cl)ccc21` (stereo not given) it is 48%.
As to `NC(=S)N/N=C/c1ccc(N)cc1`, the growth inhibition was 2.35%.
Turning to `Oc1ccc(Cc2ccccc2)c2cccnc12`, the growth inhibition was -17.1%.
The figure for `N#Cc1ccc(OC(=O)Nc2ccc(Cl)c(Cl)c2)cc1` is 9.95%; for `CC(=O)CC(=O)N(C)C` it is -2.5%.
Turning to `CCOC(=O)CSc1c([N+](=O)[O-])ncn1C`, the growth inhibition is 8.75%.
The same measure for `CC(=O)OCCC(C)CCC=C(C)C` (stereo not given): -16.9%; for `C=C[Si](OC(C)=O)(OC(C)=O)OC(C)=O`: 13.7%.
Turning to `N#Cc1c(N)sc(=S)c2c1CCCC2`, the growth inhibition was -2.05%.
Regarding `Nc1ccc(N=Nc2ccc(S(=O)(=O)O)cc2)c2ccccc12`, the growth inhibition was 1.75%.
The figure for `Cc1cc(=O)cc(C)n1-c1ccccc1` is 12.1%.
Regarding `O=C(c1ccc(Cl)cc1)c1ccccc1Cl`, the growth inhibition was 25%.
Regarding `O=[N+]([O-])c1ccc(-c2ncc(-c3ccc(Br)cc3)o2)cc1`, the growth inhibition was 17.2%.
Take `CCN(CC)CCNc1ccc(CO)c2sc3ccccc3c(=O)c12`: the growth inhibition is -24.1%.
The same measure for `CCOc1ccccc1/C=N/Nc1nc2ccccc2o1`: 6.85%; for `COc1ccc(C2OC(N)=C(O)C2=O)cc1OC` (stereo not given): -30.1%.
Consider `OCCN(CCO)C(=S)S`, for which the growth inhibition was 4.95%.
The same measure for `O=[N+]([O-])c1cccc2nsnc12`: -8.15%; for `CCOC(=O)c1ccc(Nc2sc(C(=O)c3cccc([N+](=O)[O-])c3)c(N)c2C#N)cc1`: 2.8%.
The figure for `CCCCCCCCOC(=O)c1ccccn1` is 16.6%.
On to `COc1cccc(/C=N/NC(=S)NC2CC3CCC2C3)c1O` (stereo not given), for which the growth inhibition is -13.9%.
For `CC(C)=NNc1ccc([N+](=O)[O-])cc1[N+](=O)[O-]`, the growth inhibition was -5.75%.
Regarding `CN(C)c1nc2c([nH]1)c(=O)n(C)c(=O)n2C`, the growth inhibition is -10.1%.
The same measure for `CC1(c2ccccc2)NC(=O)NC1=O` (stereo not given): -7.65%.

Values taken from PubChem BioAssay (NCI).
